{"source": "PubChem BioAssay (NCATS)", "note": "Records with an inconclusive call do not appear. A call without a number means that no potency is given here. Values without a mark were called inactive. The source made the active and inactive calls. The call rests on the fitted dose curve; in most records, active means well fitted cell-killing curve with a large enough effect; inconclusive means small, poorly fitted or top-dose-only effect, or effect the other way; inactive means flat fitted curve, though single readings scatter. Potency means the concentration at half of the fitted maximal effect.", "data": [{"system": "HeLa", "test": "Primary qHTS to identify gynecologic anti-cancer compounds using libraries of approved drugs and bioactive compounds (AID 1345084); further: nearly all actives have a fitted effect of over 55% in size", "conditions": "Gynecologic cancer cell panel viability, ATPlite luminescence, 48 h; series mostly up to 57.5 µM", "outline": "(§1)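 Five-point cytotoxicity, 48 h drug exposure at 37 C, 5% CO2, on cells seeded 16 h beforehand. ATP content read by ATPlite luminescence.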", "values": [{"compound": "C=C1C(=O)O[C@@H]2C3=C(C)CCC[C@]3(C)CC[C@@]12O", "Potency": "inactive"}, {"compound": "C/C1=C\\CCC2=CC(OC2=O)C(C)(C)/C=C/C1=O", "note": "(stereo not given)", "Potency": "inactive"}, {"compound": "COc1ccc(CCc2nc3c(C)c(-c4c(C)noc4C)c(C)cc3n2CCN2CCOCC2)cc1", "Potency": "inactive"}, {"compound": "C=CC(=O)Nc1cccc(Nc2nc(Nc3ccc(OCCOC)cc3)ncc2F)c1", "Potency": "11.2 µM (active)"}, {"compound": "O=C1Nc2nc(-c3c(O)cccc3OCC3CC3)cc([C@@H]3CCCNC3)c2CO1", "Potency": "inactive"}, {"compound": "Cc1nc2ccc(-n3ncc(C(=O)c4cc5ccccc5[nH]4)c3N)cc2[nH]1", "Potency": "28.2 µM (active)"}, {"compound": "C=C1C(=O)O[C@@H]2C(OC(=O)/C(C)=C\\C)/C(C)=C\\C(=O)/C=C(\\C)C[C@H](O)[C@@H]12", "note": "(stereo not given in full)", "Potency": "inactive"}, {"compound": "O=C(Nc1ccccc1Cl)c1cnc2ccc(C3CCNCC3)cn12", "Potency": "inactive"}, {"compound": "Nc1ncnc2c1c(-c1ccc(Oc3ccccc3)cc1)nn2[C@@H]1CCCNC1", "Potency": "inactive"}, {"compound": "COc1c(C)cnc(Cn2cc(C#CCC(C)(C)O)c3c(Cl)nc(N)nc32)c1C", "Potency": "inactive"}, {"compound": "O=c1ccc2ccc(OCCCCN3CCN(c4cccc5sccc45)CC3)cc2[nH]1", "Potency": "inactive"}, {"compound": "CC1(C)CC[C@]23CO[C@@]4(CCC5[C@@]6(C)CC[C@H](O[C@@H]7OC[C@H](O[C@@H]8O[C@H](CO)[C@@H](O)[C@H](O)[C@H]8O[C@@H]8OC[C@@H](O)[C@H](O)[C@H]8O)[C@H](O)[C@H]7O[C@@H]7O[C@H](CO)[C@@H](O)[C@H](O)[C@H]7O)[C@@](C)(CO)C6CC[C@@]5(C)[C@]4(C)C[C@H]2O)[C@@H]3C1", "note": "(stereo not given in full)", "activity change, negative = cytotoxicity": "-0.159% [at 11.6 µM]"}, {"compound": "CCCc1cc(C)[nH]c(=O)c1CNC(=O)c1cc(-c2ccnc(N3CCN(C)CC3)c2)cc2c1cnn2C(C)C", "Potency": "35.5 µM (active)"}, {"compound": "CN1CCN(c2ccc(OC(F)(F)F)c(Nc3ncc4c(n3)-c3c(c(C(N)=O)nn3CCO)CC4)c2)CC1", "Potency": "0.224 µM (active)"}, {"compound": "COc1cc(-n2cnc3cc(-c4ccc(Cl)cc4)sc3c2=O)ccc1OCCN1CCCC1", "Potency": "inactive"}]}, {"system": "Hek293T", "test": "Primary qHTS to identify gynecologic anti-cancer compounds using libraries of approved drugs and bioactive compounds (AID 1345084)", "conditions": "Gynecologic cancer cell panel viability, ATPlite luminescence, 48 h, control line for the selectivity index; series mostly up to 57.5 µM", "outline": "as §1", "values": [{"compound": "C=CC(=O)N1CCC[C@@H](n2nc(-c3cccc(C(=O)Nc4ccc(C(C)C)c(C)c4)c3)c3c(N)ncnc32)C1", "Potency": "inactive"}, {"compound": "CC(C)=CCCC1(C)/C=C/C(OC(=O)C=C(C)C)C(C)(O)/C=C/C(=O)/C(CO)=C\\C1", "note": "(stereo not given)", "Potency": "8.91 µM (active)"}, {"compound": "Cc1nc2ccc(-n3ncc(C(=O)c4cc5ccccc5[nH]4)c3N)cc2[nH]1", "Potency": "14.1 µM (active)"}, {"compound": "C=C1C(=O)O[C@@H]2C(OC(=O)/C(C)=C\\C)/C(C)=C\\C(=O)/C=C(\\C)C[C@H](O)[C@@H]12", "note": "(stereo not given in full)", "Potency": "11.2 µM (active)"}, {"compound": "O=C(Nc1ccccc1Cl)c1cnc2ccc(C3CCNCC3)cn12", "Potency": "inactive"}, {"compound": "N#CC(CCCN1CCC(O)(c2ccc(Cl)cc2)CC1)(c1ccccc1)c1ccccc1", "Potency": "inactive"}, {"compound": "COc1c(C)cnc(Cn2cc(C#CCC(C)(C)O)c3c(Cl)nc(N)nc32)c1C", "Potency": "0.282 µM (active)"}, {"compound": "COC(=O)N1CCC(n2ncc3c(N4CCOCC4)nc(-c4ccc(NC(=O)NC5CC5)cc4)nc32)CC1", "Potency": "0.631 µM (active)"}, {"compound": "CC(O)(C(=O)O)C1CCC2(C)C1CCC1(C)C2CCC2C3(C)CCC(O)C(C)(COC4OC(CO)C(O)C(O)C4O)C3CCC21C", "note": "(stereo not given)", "Potency": "10 µM (active)"}, {"compound": "COc1cccc(-c2cc(F)ccc2C2Cc3nc(N)nc(C)c3C(=O)N2)n1", "note": "(stereo not given)", "Potency": "0.282 µM (active)"}]}, {"system": "JEG-3", "test": "Primary qHTS to identify gynecologic anti-cancer compounds using libraries of approved drugs and bioactive compounds (AID 1345084)", "conditions": "Gynecologic cancer cell panel viability, ATPlite luminescence, 48 h; series mostly up to 57.5 µM", "outline": "as §1", "values": [{"compound": "C=C1C(=O)O[C@@H]2C3=C(C)CCC[C@]3(C)CC[C@@]12O", "Potency": "inactive"}, {"compound": "O=C(Nc1cccc(C(F)(F)F)c1)Nc1ccc(Br)cc1-c1nn[nH]n1", "Potency": "inactive"}, {"compound": "C=CC(=O)N1CCC[C@@H](n2nc(-c3cccc(C(=O)Nc4ccc(C(C)C)c(C)c4)c3)c3c(N)ncnc32)C1", "Potency": "inactive"}, {"compound": "Oc1cccc(C2NC(=S)Nc3cccc(F)c32)c1", "note": "(stereo not given)", "Potency": "22.4 µM (active)"}, {"compound": "O=C(Nc1cccc2cccnc12)c1ccc(N2C(=O)[C@@H]3C4C=CC(C4)[C@@H]3C2=O)cc1", "Potency": "31.6 µM (active)"}, {"compound": "O=C(Nc1ccc(C(O)(C(F)(F)F)C(F)(F)F)cc1)c1ccc(C(F)(F)F)cc1", "Potency": "inactive"}, {"compound": "Oc1ccc(-c2cnc3ccc(NCc4ccco4)nn23)cc1", "Potency": "inactive"}, {"compound": "C=CS(=O)(=O)NC1CCN(C(=O)CNc2cc(I)c(Cl)cc2OC)CC1", "Potency": "inactive"}, {"compound": "C=CC(=O)Nc1cccc(Nc2nc(Nc3ccc(OCCOC)cc3)ncc2F)c1", "Potency": "inactive"}, {"compound": "O=C1Nc2nc(-c3c(O)cccc3OCC3CC3)cc([C@@H]3CCCNC3)c2CO1", "Potency": "inactive"}, {"compound": "Nc1ncnc2c1c(-c1ccc(Oc3ccccc3)cc1)nn2[C@@H]1CCCNC1", "Potency": "inactive"}, {"compound": "N#CC(CCCN1CCC(O)(c2ccc(Cl)cc2)CC1)(c1ccccc1)c1ccccc1", "Potency": "inactive"}, {"compound": "O=c1ccc2ccc(OCCCCN3CCN(c4cccc5sccc45)CC3)cc2[nH]1", "Potency": "inactive"}, {"compound": "COC(=O)N1CCC(n2ncc3c(N4CCOCC4)nc(-c4ccc(NC(=O)NC5CC5)cc4)nc32)CC1", "Potency": "inactive"}, {"compound": "COc1cc(-n2cnc3cc(-c4ccc(Cl)cc4)sc3c2=O)ccc1OCCN1CCCC1", "Potency": "inactive"}]}]}
